Our source for the inhibition values is PubChem BioAssay.

The term inhibition denotes the share of the control response that was lost under treatment.

Active and inactive are the calls of the source. No rule for the calls is given here.

Sequence of Pantothenate synthetase (Mycobacterium tuberculosis (strain ATCC 25618 / H37Rv)) (P9WIL5 whole entry, looked up): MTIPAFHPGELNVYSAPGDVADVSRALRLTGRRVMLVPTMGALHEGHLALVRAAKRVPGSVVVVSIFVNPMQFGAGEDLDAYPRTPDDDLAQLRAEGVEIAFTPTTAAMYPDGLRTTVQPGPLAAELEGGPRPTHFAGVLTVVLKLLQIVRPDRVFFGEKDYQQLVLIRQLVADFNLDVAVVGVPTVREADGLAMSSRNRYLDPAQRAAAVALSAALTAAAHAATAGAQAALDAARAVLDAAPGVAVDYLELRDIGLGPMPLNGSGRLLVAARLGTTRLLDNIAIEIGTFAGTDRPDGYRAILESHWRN

This assay concerns the target Pantothenate synthetase (Mycobacterium tuberculosis (strain ATCC 25618 / H37Rv)) (UniProt P9WIL5). As to the kind of experiment: Recombinant Mtb pantothenate synthetase (PanC) inhibitors, coupled enzyme, confirmatory (AID 375).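 Also: 0% = full reaction with vehicle and 100% = no enzyme background.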 Conditions: coupled enzyme assay; at 10 µM, stronger effect = higher value.
As to `CCOC(=O)c1c(C)n(OCc2ccccc2)c2ccc3c(no[n+]3[O-])c12`, the inhibition was 0% (inactive).
Turning to `CC1Cc2ccccc2N1C(=O)CSc1nnc2n1C(C)(C)Cc1ccccc1-2` (stereo unspecified), the inhibition is 0% (inactive).
With `CCOC(=O)CNC(=O)C(Cc1ccccc1)NS(=O)(=O)c1ccc2c(c1)CCC(=O)N2` (stereo unspecified) the figure was 0% (inactive); with `O=C(O)c1cccc(NC(=O)C23CC4CC(C2)CC(n2cnc(Cl)n2)(C4)C3)c1`, 1% (inactive).
`Cc1ccc(NC(=O)COS(=O)c2ccc(C)cc2)cc1` (stereo unspecified): the inhibition was 0% (inactive).
On to `O=C(O)C1CC=CCC1C(=O)Nc1cc(Cl)ccc1Cl` (stereo unspecified), for which the inhibition is 1% (inactive).
Regarding `COc1ccc(-c2n[nH]c(C)c2-c2ccc(Cl)cc2)c(O)c1OC`, the inhibition is 0% (inactive).
On to `O=C1NC(=O)C(c2ccccc2)(c2ccccc2)N1`, for which the inhibition is 0% (inactive).
With `COc1ccc(-n2ncc3c(NCc4cccs4)ncnc32)cc1` the figure was 0% (inactive); with `Cc1ccc(Nc2nc(N)nc(CN3CCN(Cc4ccc5c(c4)OCO5)CC3)n2)cc1`, 0% (inactive); with `CCOc1ccc(CN2C(=O)c3ccccc3C2C(=O)NCc2cccnc2)cc1` (stereo unspecified), 0% (inactive).
Next, `CCC(=O)c1ccc(OC(=O)c2ccc(Br)o2)cc1`: 7% (inactive); `Cc1cc(C)nc(Sc2ccc3nnc(C(F)(F)C(F)(F)C(F)(F)F)n3n2)n1`: 6% (inactive); `COCn1c(COc2ccccc2)nc2ccccc21`: 0% (inactive).
Next, `CCOC(=O)c1cccc(NC(=O)CSc2nnc(-c3cccnc3)n2C)c1`: 7% (inactive); `CC(=O)[C@@]1(O)CC[C@H]2[C@@H]3CCC4=CC(=O)CC[C@]4(C)[C@H]3[C@@H](O)C[C@@]21C`: 0% (inactive).
